Screens from PubChem.
pAkt inh – Akt phosphorylation inhibition; activity change, % for hits at 50 µM; AID 651550; actives 0.32% (n = 360,000); Neuro2A IGF-stimulated pAkt S473 HTRF, 20 min; active compounds read low; in the data active = activity change below about -80%; inconclusive = mostly about -51% to -80%
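Neuro2A cells (4,500/well, DMEM with 0.5% FBS) were treated with compound at a single 50 µM final concentration, stimulated with 6 nM IGF for 20 min at 37 °C, and lysed. Phospho-Akt Ser473 was read by HTRF as 665/615 ratio ×10^4.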
TSHR antagonist – human thyrotropin receptor antagonism; TSHR-expressing cells, TSH-stimulated cAMP HTRF, 2 h; active compounds read low; activity change, negative = inhibition, % at 11.5 µM; actives 0.2% (n = 330,000); AID 504810; P16473;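 active = activity change below a set negative limit, meaning inhibition stronger than a set level, cut at about -70% in these data; inconclusive = activity change between two set negative limits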
Target sequence (P16473 whole entry, looked up): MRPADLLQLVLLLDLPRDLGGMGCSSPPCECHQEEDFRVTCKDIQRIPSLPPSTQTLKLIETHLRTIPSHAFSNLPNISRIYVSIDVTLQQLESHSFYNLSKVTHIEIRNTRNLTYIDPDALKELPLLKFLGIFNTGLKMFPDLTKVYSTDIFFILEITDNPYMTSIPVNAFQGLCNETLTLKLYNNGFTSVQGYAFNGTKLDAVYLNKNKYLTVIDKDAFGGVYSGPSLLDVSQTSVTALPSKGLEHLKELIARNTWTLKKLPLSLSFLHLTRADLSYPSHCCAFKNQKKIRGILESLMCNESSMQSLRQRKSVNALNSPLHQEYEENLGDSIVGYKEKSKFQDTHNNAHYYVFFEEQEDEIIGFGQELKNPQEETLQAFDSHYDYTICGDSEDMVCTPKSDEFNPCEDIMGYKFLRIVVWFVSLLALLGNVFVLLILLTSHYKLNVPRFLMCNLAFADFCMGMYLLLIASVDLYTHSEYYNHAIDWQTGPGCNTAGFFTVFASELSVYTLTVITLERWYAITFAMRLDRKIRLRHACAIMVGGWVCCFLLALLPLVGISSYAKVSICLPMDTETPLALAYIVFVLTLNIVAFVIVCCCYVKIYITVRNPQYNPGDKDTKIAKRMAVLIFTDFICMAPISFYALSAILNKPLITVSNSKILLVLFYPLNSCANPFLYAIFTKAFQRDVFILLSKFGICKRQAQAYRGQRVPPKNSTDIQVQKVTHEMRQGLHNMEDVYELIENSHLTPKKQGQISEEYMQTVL
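Antagonism was scored as loss of TSH-driven cAMP in TSHR cells, stimulated with 4nM TSH (EC80) for 2 hours at 37 deg C and detected by homogeneous HTRF competition immunoassay.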
gsp antag – antagonizes gsp, the McCune-Albright syndrome mutation; gsp-mutant cells, cAMP HTRF, 30 min; Potency, µM (titrated, usually from 76.9 µM), actives largely listed as inhibitors; actives 0.4% (n = 340,000); AID 624288; calls by dose curve; cell line not stated here;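 also: intracellular cAMP measured with PDE inhibitor Ro 20-1724 present during compound exposure; nearly all actives have a fitted effect of over 65% in size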
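HTRF cAMP measurement after 30 min RT detection following 30 min, 37C compound treatment alongside […] (added as 300 uM solution) in G418-selected cells seeded at 2000/well and grown 16–24 h.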
RXFP1 agonist – RXFP1 (human) receptor agonism; Q9HBX9; HEK293T-RXFP1 cAMP TR-FRET, 30 min; response scale: percent of porcine relaxin response, buffer zero; Potency, µM (doses to about 57.5 µM), most hits filed as activators; actives 0.3% (n = 370,000); active = well fitted activation curve with a large enough effect; inconclusive = small, poorly fitted or top-dose-only effect; also: nearly all actives have a fitted effect of over 60% in size
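HEK293T cells stably expressing RXFP1 were pretreated with the PDE4 inhibitor Ro 20174, exposed to compounds for 30 min at 37C, lysed, and cAMP was read by TR-FRET. Data normalized to buffer (basal) and 29 nM porcine relaxin (100%).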
RXFP1 antag – antagonists of human relaxin receptor RXFP1; AID 1259400; activity change, negative = inhibition, % at 57.5 µM; HEK293-RXFP1, relaxin-stimulated cAMP HTRF, 30 min; active compounds read low; actives 0.59% (n = 350,000);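 active = activity change of -60% or lower, but not beyond a set lower limit; inconclusive = change between -60% and -40%, or beyond the set limit; inactive = change above -40%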
gsp ag – gsp mutant agonism. Potency, µM (titrated, usually from 76.9 µM), hits mostly activators. gsp mutant cells, cAMP HTRF, 30 min. actives 0.13% (n = 340,000); active = well fitted activation curve with a large enough effect; inconclusive = small, poorly fitted or top-dose-only effect, or another doubt; inactive = no such curve, though single readings can be large or run the other way; cell line not stated here;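 also: phosphodiesterase inhibitor Ro 20-1724 added with compounds to block cAMP breakdown; nearly all actives have a fitted effect of over 60% in size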
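Cells in DMEM/10% FBS with G418 were pretreated with compounds in DMSO plus […] (300 uM stock) for 30 min at 37C. cAMP was measured by HTRF (cAMP-d2 plus anti-cAMP antibody-K) after 30 min at room temperature.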
Large screens that a line does not name were inactive. Hits are enriched below; roughly 1.3% of the tested compounds scored in any of these assays.

COc1ccc(-c2sc3ccccc3c2/C=C/c2ccncc2)cc1	gsp antag 11.2µM (no result: RXFP1 agonist, RXFP1 antag, gsp ag)
COc1ccc(C(=O)N(CN2CCCC2=O)c2ccccc2OC)cc1OC	pAkt inh -111.0%
COc1ccccc1OCC(=O)c1[nH]c(C)c(C(C)=O)c1C	gsp antag 25µM
COc1cc(NC(=O)C(C)C)ccc1NC(=O)c1ccco1	TSHR antagonist -93
CCOc1ccc(/C=N/NC(=O)Cc2ccccc2)cc1CN1CC2CC(C1)c1cccc(=O)n1C2 (stereo unspecified)	gsp antag 35.5µM (no result: RXFP1 antag, gsp ag)
O=C(O)CC1S/C(=N/N=C/c2ccc(-c3ccccc3[N+](=O)[O-])o2)NC1=O (stereo unspecified)	none
COC(=O)Sc1nc(N2CCOCC2)c2c(c1C#N)CC(C)(C)OC2	gsp ag 14µM
CC(C)CCn1c(-c2nonc2N)nc2ccccc21	gsp antag 28.2µM
O=C(NC1CCOc2ccccc21)c1ccccn1 (stereo unspecified)	TSHR antagonist -91.7, gsp ag inconclusive
CCC(=O)Nc1cc(SCCO)cc([N+](=O)[O-])c1	pAkt inh -88%
Cc1ccc(S(=O)(=O)CCC(=O)NCCc2ccccc2)cc1	none
CCOC(=O)CC(=O)CSc1ncnc2c1oc1ccccc12	gsp antag inconclusive, RXFP1 agonist 0.79µM, gsp ag inconclusive
O=C(CSCc1ccc(Cl)cc1)NCCSCc1ccco1	none
CCOc1ccccc1NC(=O)c1nc(S(=O)(=O)Cc2ccccc2)ncc1Cl	TSHR antagonist -75
CCOC(=O)c1ccc(Nc2c(-c3cccc(O)c3)nc3nc[nH]n23)cc1	none (no result: pAkt inh, TSHR antagonist, gsp antag, gsp ag)
Cc1cccc(N(Cc2ccccc2)C(=O)c2cccc(S(=O)(=O)N3CC(C)OC(C)C3)c2)c1 (stereo unspecified)	none
COc1ccc(CCC(=O)NCc2ccc3c(c2)CCN3C(=O)c2cccc(C)c2)cc1	RXFP1 antag -96 (no result: pAkt inh, TSHR antagonist, gsp antag, gsp ag)
Cc1ccccc1NC(=O)Cn1c(=O)n(Cc2ccc3c(c2)OCO3)c(=O)c2ccccc21	none (no result: pAkt inh, TSHR antagonist, gsp antag, RXFP1 antag, gsp ag)
Cc1ccc(Cl)cc1NC1=C/C(=N\S(=O)(=O)c2cccs2)c2ccccc2C1=O	TSHR antagonist -76
O=C1NC(=Nc2ccc(O)cc2)S/C1=C/c1ccco1	RXFP1 antag -61.3
COc1ccccc1N1CC(C)(C)C(=O)N(C(=O)c2c(F)cccc2Cl)C1=S	none
NC(=S)N/N=C1\CC(c2ccc3c(c2)OCCO3)Oc2ccc(F)cc21 (stereo unspecified)	gsp ag inconclusive
Cc1cc(Br)c2c(c1)/C(=C/C(=O)c1cccs1)C(=O)N2	none (no result: RXFP1 antag)
Cc1ccc(C)c(N2CCN(C(=O)CCn3c(=S)[nH]c4cc5c(cc4c3=O)OCO5)CC2)c1	RXFP1 antag -68.1, gsp ag inconclusive (no result: pAkt inh)
CN1/C(=C\C(=O)c2cccs2)Sc2ccccc21	pAkt inh -104.3%
Nc1ccc2c3c(cccc13)C(=O)N(c1ccccc1)C2=O	none
O=C(Nc1cccc(Cl)c1)Nc1nnc(-c2ccncc2)s1	TSHR antagonist -73, gsp antag inconclusive
CCOC(=O)C1=C(CC)Nc2ccccc2N=C1NC(=O)Nc1ccc(Cl)c(Cl)c1	gsp antag 31.6µM
O=C(Cc1ccccc1)NNc1c2ccccc2nc2ccccc12	none
O=C(CCCn1c(=S)[nH]c2cc3c(cc2c1=O)OCO3)N1CCN(c2ccccn2)CC1	RXFP1 antag inconclusive
CCOC(=O)Cn1c(=NC(=O)c2nc3ccccc3s2)sc2cc(S(N)(=O)=O)ccc21	gsp antag 10µM
CC(C)(CNC(=O)CNC(=O)c1ccccc1F)N1CCOCC1	none
CCOC(=O)C(O)c1ccccc1 (stereo unspecified)	none (no result: pAkt inh, TSHR antagonist, gsp antag, RXFP1 agonist, gsp ag)
CCn1c(=O)n(CC)c2cc(S(=O)(=O)Nc3ccccc3C)c(C)cc21	pAkt inh -89%
Cc1ccc(NC(=S)C2=C(O)c3sccc3N(C)S2(=O)=O)cc1	gsp antag inconclusive
Cc1ccc(C(=O)O/N=C/c2c(Cl)n(C)c3ccccc23)cc1	pAkt inh -105%
Cc1cccc(NC(=O)C2=C(O)c3ccccc3N(C)S2(=O)=O)c1	gsp antag 25µM
COc1ccc(N2CCN(C(=O)CCCn3c(=S)[nH]c4cc5c(cc4c3=O)OCO5)CC2)cc1	RXFP1 antag -69.3, gsp ag inconclusive (no result: pAkt inh)
Cc1cccc(/C=C2\Sc3ccc(C(=O)N4CCCCC4)cc3N(C)C2=O)c1	none (no result: pAkt inh)
CC1CCCC(C)N1C(=O)Cn1nnc(-c2ccccc2)n1 (stereo unspecified)	gsp ag 15.8µM
C=CCN=C1S/C(=C/c2cccc([N+](=O)[O-])c2)C(=O)N1CC=C	none (no result: RXFP1 antag)
CCn1nc([N+](=O)[O-])c(C(C#N)c2nc3cc(C(F)(F)F)ccc3s2)c(Cl)c1=O (stereo unspecified)	TSHR antagonist -88, gsp antag 28µM, RXFP1 antag inconclusive
CSc1ncccc1C(=O)OCC(=O)NC12CC3CC(CC(C3)C1)C2	gsp antag inconclusive (no result: RXFP1 agonist)
O=C(CCSc1ccc(Cl)cc1)N1CCN(S(=O)(=O)c2ccccc2)CC1	none
Cc1ccc(CNC(=O)CCc2c(C)c3ccc(O)c(C)c3oc2=O)cc1	none (no result: pAkt inh, TSHR antagonist, gsp antag, gsp ag)
COC(=O)c1ccccc1S(=O)(=O)Oc1ccc(-c2ccc(C(=O)O)cc2)cc1	gsp antag 28.2µM
O=C(CCS(=O)(=O)c1ccc(Cl)cc1)NCCN1C(=O)S/C(=C\c2ccccc2F)C1=O	gsp antag 50µM
O=C(c1ccc(F)cc1F)N1CCN(c2ncccn2)CC1	gsp ag inconclusive
COc1ccc(NC(=O)CCNS(=O)(=O)c2ccc3c(c2)CC(C)N3C(C)=O)cc1 (stereo unspecified)	TSHR antagonist -92
Cc1ccc(NC(=O)Nc2nnc(-c3ccncc3)s2)cc1C	gsp antag 45µM
CCCc1ccc2oc(C(=O)N3CCC(COC)C3)c(C)c2c1 (stereo unspecified)	none
COC(=O)C(O)(CC(=O)Nc1ccccc1OC)C(F)(F)F (stereo unspecified)	pAkt inh -99%
CCc1ccc(OCC2c3cc(OC)c(OC)cc3CCN2C(=O)Cc2ccc(OC)c(OC)c2)cc1 (stereo unspecified)	none (no result: pAkt inh, TSHR antagonist, gsp antag, RXFP1 antag, gsp ag)
Cc1c(C(=O)Nc2cccc(C#N)c2)sc2nc3n(c(=O)c12)CCCCC3	none (no result: pAkt inh, TSHR antagonist, gsp antag, gsp ag)
Cc1cc(F)ccc1S(=O)(=O)Nc1ccc2oc3c(c2c1)CC(C)CC3 (stereo unspecified)	RXFP1 antag inconclusive (no result: pAkt inh, TSHR antagonist, gsp antag, gsp ag)
O=C(Cn1nnc(-c2ccccc2)n1)N=Nc1c(O)[nH]c2ccccc12	pAkt inh -105%
Cc1ccc(-c2nc(C(=O)NC3CCCCCC3)no2)cc1	RXFP1 antag -61 (no result: TSHR antagonist, RXFP1 agonist)
